The target of experiment [1] is Nucleoprotein (Lymphocytic choriomeningitis virus (strain Armstrong)) (UniProt P09992). As to the kind of experiment: qHTS for Inhibitors of the Functional Ribonucleoprotein Complex (vRNP) of Lymphocytic Choriomeningitis Arenaviruses (LCMV): LCMV Primary Screen - GLuc reporter signal (AID 1347086; calls by dose curve; further: series mostly up to about 57 µM; nearly all actives have a fitted effect of over 70% in size). (In general: qHTS replaces the single test concentration by a dilution series.)

Experiment [2] in a line: qHTS of pediatric cancer cell lines to identify multiple opportunities for drug repurposing: Primary screen for TC32 cells (AID 1347089). Further: nearly all actives have a fitted effect of over 60% in size. Further: potency means the concentration at half of the fitted maximal effect. The method in brief: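 Luminescent CellTiter-Glo read-out of metabolically active TC32 cells after 48 h compound exposure. Primary: MIPE 11-point, 0.78 nM–46 µM; NPC 8-point, 0.59 nM–46 µM. Confirmatory: 11-point dilutions.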
Experiment [3] in a line: qHTS of pediatric cancer cell lines to identify multiple opportunities for drug repurposing: Primary screen for SJ-GBM2 cells (AID 1347091). Further: potency means the concentration at half of the fitted maximal effect. The method in brief: (§1)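 Eight- or eleven-point concentration series, 48 h treatment at 37 degrees C in growth media; readout CellTiter-Glo luminescence. Potency and efficacy were taken from the concentration-response curves.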
Experiment [4] in a line: qHTS of pediatric cancer cell lines to identify multiple opportunities for drug repurposing: Primary screen for BT-37 cells (AID 1347094). Further: potency means the concentration at half of the fitted maximal effect. The method in brief: (§2)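 CRCs from 8- or 11-point titrations (lowest final 0.59 nM NPC, 0.78 nM MIPE). Cell viability: CellTiter-Glo after 48 h incubation, 15 min room-temperature development, luminescence imaging.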
Experiment [5] is described as follows: qHTS of pediatric cancer cell lines to identify multiple opportunities for drug repurposing: Primary screen for NB-EBc1 cells (AID 1347095). Further: potency means the concentration at half of the fitted maximal effect. The method in brief: as §2
The nature of experiment [6]: qHTS of pediatric cancer cell lines to identify multiple opportunities for drug repurposing: Primary screen for U-2 OS cells (AID 1347096). Further: nearly all actives have a fitted effect of over 50% in size. Further: potency means the concentration at half of the fitted maximal effect. The method in brief: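 Cells (500-1,000/well) in growth media were settled 5 h at 37 degrees C, then given compounds for 48 h. Viability was read as CellTiter-Glo luminescence. Primary runs used MIPE at 11 points (0.78 nM-46 µM) and NPC at 8 points (0.59 nM-46 µM); follow-ups used 11 points.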

Experiment [7] is described as follows: qHTS of pediatric cancer cell lines to identify multiple opportunities for drug repurposing: Primary screen for SK-N-MC cells (AID 1347093). Further: potency means the concentration at half of the fitted maximal effect. The method in brief: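 Metabolically active cells were quantified by ATP-dependent luminescence (CellTiter-Glo, 15 min at room temperature) following 48 h treatment. Cells had been plated at 500-1,000 per well and settled for 5 h beforehand.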

The nature of experiment [8]: qHTS of pediatric cancer cell lines to identify multiple opportunities for drug repurposing: Primary screen for Saos-2 cells (AID 1347097). Further: nearly all actives have a fitted effect of over 40% in size. Further: potency means the concentration at half of the fitted maximal effect. The method in brief: as §2
Experiment [9] in a line: qHTS of pediatric cancer cell lines to identify multiple opportunities for drug repurposing: Primary screen for DAOY cells (AID 1347090). Further: nearly all actives have a fitted effect of over 55% in size. Further: potency means the concentration at half of the fitted maximal effect. The method in brief:
as §1

Experiment [10] can be described thus: qHTS of pediatric cancer cell lines to identify multiple opportunities for drug repurposing: Primary screen for A673 cells (AID 1347092). Further: nearly all actives have a fitted effect of over 45% in size. Further: potency means the concentration at half of the fitted maximal effect. The method in brief:
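A673 cells (500-1,000 cells/well in growth media) were pre-incubated 5 h at 37 degrees C, then exposed to compounds for 48 h. Viability was read as CellTiter-Glo luminescence; concentration-response curves came directly from the primary screen.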

Molecules are shown by their SMILES. Records with an inconclusive call do not appear. The source made the active and inactive calls. Unless noted, the call rests on the fitted dose curve; in most records, active means well fitted curve in the direction sought with a large enough effect; inconclusive means small, poorly fitted or top-dose-only effect, or another doubt; inactive means no such curve, though single readings can be large; an effect the other way counts as inactive or inconclusive.

Chain of Nucleoprotein (Lymphocytic choriomeningitis virus (strain Armstrong)) (P09992 whole entry, looked up): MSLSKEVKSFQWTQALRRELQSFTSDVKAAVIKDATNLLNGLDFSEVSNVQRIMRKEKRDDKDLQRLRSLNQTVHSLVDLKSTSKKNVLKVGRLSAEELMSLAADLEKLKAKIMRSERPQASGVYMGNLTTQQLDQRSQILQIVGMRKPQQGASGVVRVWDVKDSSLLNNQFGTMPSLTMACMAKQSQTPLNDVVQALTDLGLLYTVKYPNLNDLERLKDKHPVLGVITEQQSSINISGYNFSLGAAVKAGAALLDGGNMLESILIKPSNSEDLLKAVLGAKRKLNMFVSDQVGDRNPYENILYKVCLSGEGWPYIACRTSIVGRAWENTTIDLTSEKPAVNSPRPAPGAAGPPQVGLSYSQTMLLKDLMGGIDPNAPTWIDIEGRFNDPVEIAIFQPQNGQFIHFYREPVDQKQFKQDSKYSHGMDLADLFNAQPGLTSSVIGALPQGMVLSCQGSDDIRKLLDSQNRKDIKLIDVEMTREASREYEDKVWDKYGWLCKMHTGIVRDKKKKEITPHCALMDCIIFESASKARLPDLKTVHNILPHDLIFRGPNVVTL

Consider `Oc1ccc([C@H]2CNCc3c2ccc(O)c3O)cc1O`, for which the Potency entry in experiment [1], in experiment [2], in experiment [3], in [4], in [5] and in [6] was “inactive” each time.

For `CN1[C@@H]2CC[C@H]1CC(OC(=O)c1cc(Cl)cc(Cl)c1)C2` (some centres undefined), the Potency entry in [1], in experiment [2], in experiment [3], in experiment [5] and in [6] was “inactive” throughout. Also, the Potency in experiment [7] was 0.001 µM (active); in [8], 75 µM (active).

As to `CCO[C@H]1O[C@@H]2OC3(C)CC[C@H]4[C@H](C)CC[C@@H]([C@H]1C)[C@@]24OO3`, the Potency entry in [2], in experiment [9], in experiment [3], in [10], in experiment [4] and in [6] was “inactive” throughout. Moreover, the Potency in experiment [7] was 4.73 µM (active).

As for `C[C@H](CN1CCOCC1)C(C(=O)N1CCCC1)(c1ccccc1)c1ccccc1`, the Potency result in experiment [2], in [9], in [5] and in [6] was “inactive” throughout.

On to `C[C@]12Cc3nonc3C[C@@H]1CC[C@@H]1[C@@H]2CC[C@@]2(C)[C@H]1CC[C@]2(C)O`, for which the Potency entry in [1], in experiment [2], in experiment [9] and in experiment [6] was “inactive” each time.

Turning to `Nc1ccc(Cl)cc1C(=O)c1ccccc1F`, the Potency result in [1], in [9], in experiment [3], in experiment [4] and in experiment [6] was “inactive” in each case.

As for `COc1ccc2c3c1O[C@H]1[C@@H](O)C=C[C@H]4[C@@H](C2)N(C)CC[C@@]341`, the Potency in [10] was 23.8 µM (active); in experiment [7] it was 33.7 µM (active); in [8], 37.8 µM (active).

Regarding `CN1C(=O)[C@@H](NC(=O)c2cc3ccccc3[nH]2)N=C(c2ccccc2)c2ccccc21`, the Potency result in [1], in experiment [2], in experiment [4], in [5] and in [6] was “inactive” throughout. Also, the Potency in experiment [10] was 6.68 µM (active); in experiment [8] it was 10.6 µM (active).

In the case of `CC[C@]1(O)CC[C@H]2[C@@H]3CCC4=CCCC[C@@H]4[C@H]3CC[C@@]21C`, the Potency entry in [1], in experiment [4] and in experiment [6] was “inactive” each time.

As for `CN(C)C(=S)SSC(=S)N(C)C`, the Potency in experiment [2] was 4.19 µM (active); in experiment [9] it was 0.168 µM (active); in [10] it was 0.211 µM (active); in experiment [7], 0.188 µM (active); in experiment [4], 0.872 µM (active); in experiment [5] it was 9.44 µM (active). For the same compound, the results for the Potency in experiment [6] and in [8] were 0.266 µM (active) and 0.133 µM (active), respectively.

Take `CC(C)(C)OC(=O)c1ncn2c1[C@@H]1CCCN1C(=O)c1c(Br)cccc1-2`: the Potency entry in [2], in [9], in experiment [3], in experiment [10], in experiment [7] and in [4] was “inactive” throughout. The Potency entry in experiment [5], in experiment [6] and in experiment [8] was “inactive” each time.

With `Cc1ccc([N+](=O)[O-])[c]2c1[O][Hg]2`, the Potency in experiment [2] is 0.264 µM (active); in experiment [9], 1.06 µM (active); in [10], 0.0531 µM (active); in experiment [7] it was 0.0944 µM (active); in experiment [4], 1.55 µM (active); in experiment [6], 2.66 µM (active). Besides, the Potency in experiment [8] was 0.106 µM (active).

`N#Cc1nn(-c2c(Cl)cc(C(F)(F)F)cc2Cl)c(N)c1S(=O)C(F)(F)F` (centres undefined): the Potency entry in experiment [2], in experiment [10], in [4] and in [6] was “inactive” throughout.

`Clc1ccc(CSC(Cn2ccnc2)c2ccc(Cl)cc2Cl)cc1` (centres undefined): the Potency result in experiment [1] was “inactive”. Moreover, the Potency in [10] was 26.6 µM (active); in [7], 33.5 µM (active).

For `CC[n+]1c(-c2ccccc2)c2cc(N)ccc2c2ccc(N)cc21`, the Potency was 8.36 µM (active) in experiment [2]; 0.841 µM (active) in experiment [9]; 2.66 µM (active) in [3]; 3.35 µM (active) in experiment [10]; 2.11 µM (active) in experiment [7]; 2.46 µM (active) in experiment [4]. For the same compound, in [8], the Potency was 13.3 µM (active).

Turning to `COc1cc(CC(C)N)c(OC)cc1Br` (centres undefined), the Potency entry in experiment [1], in experiment [9], in [3] and in experiment [6] was “inactive” throughout. The Potency is 44.9 µM (active) in experiment [7] and 35.7 µM (active) in experiment [8].

For `O=C(NC(=O)c1c(F)cccc1F)Nc1cc(Cl)c(OC(F)(F)C(F)C(F)(F)F)cc1Cl` (centres undefined), the Potency result in [1], in experiment [2], in experiment [9], in experiment [10], in experiment [7] and in experiment [5] was “inactive” in each case. Moreover, the Potency entry in [8] is “inactive”.

In the case of `CC(C)=CCN1CC[C@@]2(C)c3cc(O)ccc3C[C@@H]1[C@@H]2C`, the Potency result in experiment [1], in experiment [2], in [9], in experiment [5] and in experiment [6] was “inactive” throughout.

`CC#C[C@]1(O)CC[C@H]2[C@@H]3C[C@H](C)C4=CC(=O)CC[C@]4(C)[C@H]3CC[C@@]21C`: the Potency entry in [1], in experiment [2], in experiment [9], in [10], in experiment [6] and in experiment [8] was “inactive” throughout. Further, in experiment [7], the Potency was 23.7 µM (active).

Take `CN(C)CCc1c[nH]c2ccc(O)cc12`: the Potency entry in [1], in experiment [3], in experiment [4], in experiment [5], in experiment [6] and in [8] was “inactive” in each case.

Regarding `Oc1ccc2[nH]cc(CCCCN3CC=C(c4ccccc4)CC3)c2c1`, the Potency result in experiment [1], in experiment [9], in experiment [6] and in [8] was “inactive” throughout.

On to `C#C[C@]1(O)CC[C@H]2[C@@H]3CCC4=CC(=O)CCC4=C3C=C[C@@]21CC`, for which the Potency result in experiment [1], in experiment [2], in experiment [3], in experiment [5], in experiment [6] and in experiment [8] was “inactive” throughout.

For `COc1ccc2c(C(=O)c3ccc(Cl)cc3)c(C)n(CC(=O)O)c2c1`, the values for the Potency in experiment [9] and in [7] were 21.1 µM (active) and 8.41 µM (active), respectively. The Potency entry in experiment [3], in experiment [4], in [6] and in experiment [8] was “inactive” each time.

Turning to `CC(=O)OC1(c2ccccc2)CCN(CCc2ccccc2)CC1`, the Potency result in experiment [1], in [2], in [9] and in [6] was “inactive” throughout.

With `Clc1ccc(C(OCCN2CCCCC2)c2ccccc2)cc1` (centres undefined), the Potency entry in [1], in [2], in [9], in [6] and in experiment [8] was “inactive” each time.

For `CNC(=O)Oc1cccc2ccccc12`, the Potency result in experiment [1], in experiment [9], in experiment [3], in experiment [10], in experiment [7] and in experiment [4] was “inactive” in each case. The Potency result in experiment [5], in experiment [6] and in [8] was “inactive” each time.

Regarding `CCC(OC(C)=O)C(CC(C)NC)(c1ccccc1)c1ccccc1` (centres undefined), the Potency in [10] is 27.6 µM (active); in [7], 31 µM (active); in experiment [4], 35.9 µM (active); in [8], 43.7 µM (active). Further, in experiment [5], the Potency entry was “inactive”.

Source of the values: PubChem BioAssay (NCATS).
